# Records with an inconclusive call do not appear. Where a call stands in place of a potency, no number is given. Activity calls are given as the source filed them. Calls come from the whole dose curve; as a rule, active = well fitted inhibition curve with a large enough effect in the signal ratio in the repeat runs (not every such curve was filed as active); inconclusive = weak or mixed curves; inactive = flat fitted curve, though single readings scatter; the % refers to the signal ratio.
# Molecular target: Progesterone receptor (Homo sapiens) (UniProt P06401)
# Sequence (P06401 whole entry, looked up): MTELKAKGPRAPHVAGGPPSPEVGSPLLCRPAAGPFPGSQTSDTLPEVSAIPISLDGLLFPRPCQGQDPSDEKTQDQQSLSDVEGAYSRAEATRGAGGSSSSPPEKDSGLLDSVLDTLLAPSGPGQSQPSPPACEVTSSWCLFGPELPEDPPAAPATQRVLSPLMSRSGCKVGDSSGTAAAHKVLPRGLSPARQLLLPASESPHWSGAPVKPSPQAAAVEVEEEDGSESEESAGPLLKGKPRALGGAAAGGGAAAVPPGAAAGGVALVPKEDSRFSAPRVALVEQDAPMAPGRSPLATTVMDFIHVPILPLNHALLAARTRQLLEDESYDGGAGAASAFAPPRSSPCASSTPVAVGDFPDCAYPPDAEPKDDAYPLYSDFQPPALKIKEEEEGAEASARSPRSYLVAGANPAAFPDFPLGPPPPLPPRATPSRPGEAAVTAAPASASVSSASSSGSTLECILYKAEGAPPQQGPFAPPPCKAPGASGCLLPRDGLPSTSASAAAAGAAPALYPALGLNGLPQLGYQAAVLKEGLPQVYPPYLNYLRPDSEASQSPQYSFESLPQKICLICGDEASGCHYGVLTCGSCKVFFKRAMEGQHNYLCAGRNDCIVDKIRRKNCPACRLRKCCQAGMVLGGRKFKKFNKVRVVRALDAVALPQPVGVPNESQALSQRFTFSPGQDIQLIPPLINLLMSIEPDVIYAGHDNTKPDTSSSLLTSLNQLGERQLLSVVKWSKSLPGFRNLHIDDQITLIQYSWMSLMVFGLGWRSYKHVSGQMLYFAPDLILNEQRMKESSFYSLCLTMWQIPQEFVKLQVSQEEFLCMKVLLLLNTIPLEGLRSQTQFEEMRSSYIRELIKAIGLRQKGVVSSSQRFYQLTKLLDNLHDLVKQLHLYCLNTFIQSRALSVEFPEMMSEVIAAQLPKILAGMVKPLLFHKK
# Assay: qHTS assay to identify small molecule antagonists of the progesterone receptor (PR) signaling pathway (AID 1346795)
# Details: PR-UAS-bla HEK293T, beta-lactamase FRET ratio, 16 h; series mostly up to 92.4 µM
# Text: National Center for Advancing Translational Sciences [NCATS]
# NIH Chemical Genomics Center [NCGC]
# U.S. Environmental Protection Agency [EPA]
# National Institutes of Environmental Health Sciences [NIEHS]
# National Toxicology Program [NTP]
# U.S. Food and Drug Administration [FDA]
# Progesterone receptor (PR), a nuclear hormone receptor, plays an important role in development, metabolic homeostasis and reproduction. […] Endocrine disrupting chemicals (EDCs) and their interactions with steroid hormone receptors like PR causes disruption of normal endocrine function. To identify the compounds that inhibit PR signaling, a PR-UAS-bla GripTite cell line i.e. PR-UAS-bla HEK293T (Invitrogen, Carlsbad, CA, USA) containing a beta-lactamase reporter gene under the control of an Upstream Activator Sequence (UAS) was used to screen Tox21 10K compound library.
# Tox21 Assay Protocol Summary:
# PR-UAS-bla HEK293T cells were dispensed at 3,000 cells/4 uL of assay medium containing 2% charcoal stripped FBS per well into black wall/clear-bottom 1536-well plates using a Multidrop Combi (ThermoFisher Scientific, Waltham, MA) dispenser. After the assay plates were incubated at a 37C and 5% CO2 for 6 hr, 23 nL of compounds dissolved in DMSO, positive controls or DMSO only was transferred to the assay plate by a Pintool station (Kalypsys, San Diego, CA), followed by addition of 1 uL (1nM as final concentration) of Promegestone (R5020) in assay medium using a BioRAPTR FRD (Flying Reagent Dispenser, Aurora Discovery, San Diego, CA). The plates were incubated at 37C and 5% CO2 for 16 hr. Then 1 uL of LiveBLAzer B/G FRET substrate was added using a FRD. After the plates were incubated at room temperature for 2 hours, fluorescence intensity was measured by an Envision plate reader (PerkinElmer, Shelton, CT).
# Potency is the fitted concentration of half-maximal effect.
row,SMILES,Potency
1,C[C@@H](N)[C@@H](O)c1ccccc1,inactive
2,CCC(C(N)=O)N1CCCC1=O (stereo not given),inactive
3,C[C@H]1CCCC(=O)CCC/C=C/c2cc(O)cc(O)c2C(=O)O1,5.02 µM (active)
4,O=C(Cl)c1ccccc1,inactive
5,CC1=C2[C@H]3OC(=O)[C@@H](C)[C@@H]3CC[C@@]2(C)C=CC1=O,inactive
6,CCOC(=O)C(Cl)Cc1cc(-n2nc(C)n(C(F)F)c2=O)c(F)cc1Cl (stereo not given),inactive
7,O=C(O)C(Cl)Br (stereo not given),inactive
8,O=C(O)c1c(Cl)ccc2cc(Cl)cnc12,inactive
9,O=[N+]([O-])c1cccc(CCl)c1,inactive
10,CN1C(=O)COc2c(C(=O)NC3CN4CCC3CC4)cc(Cl)cc21 (stereo not given),inactive
11,ClC1=C(Cl)C2(Cl)C(CBr)CC1(Cl)C2(Cl)Cl (stereo not given),inactive
12,CC(=NC#N)N(C)Cc1ccc(Cl)nc1,inactive
13,CC(C)(C)c1cc(O)ccc1O,inactive
14,O=P(O)(O)c1ccccc1,inactive
15,CS(=O)(=O)Cl,inactive
16,C[C@H](N)C(=O)c1ccccc1,inactive
17,CCC(C)C(C)(COC(N)=O)COC(N)=O (stereo not given),inactive
18,CCOC(=O)c1ncn2c1CN(C)C(=O)c1c(I)cccc1-2,inactive
19,CN(C)CCc1c[nH]c2cccc(OP(=O)(O)O)c12,inactive
20,COc1cccc([C@@]2(O)CCCC[C@@H]2CN(C)C)c1,inactive

row,SMILES,Potency
1,Cn1c(N)nc2c3cccnc3ccc21,inactive
2,C=C1CC[C@@]2(O)[C@H]3Cc4ccc(O)c5c4[C@@]2(CCN3CC2CC2)[C@H]1O5,inactive
3,NC(=O)CS(=O)C(c1ccccc1)c1ccccc1 (stereo not given),inactive
4,CN1COCN(Cc2cnc(Cl)s2)/C1=N\[N+](=O)[O-],inactive
5,NC(=O)OCCCc1ccccc1,inactive
6,Cc1ccc(S(=O)(=O)N[C@@H](CCCCN)C(=O)CCl)cc1,inactive
7,CC(C)c1ccc(O)cc1,inactive
8,COC[C@@H](NC(C)=O)C(=O)NCc1ccccc1,inactive
9,Clc1nc(Cl)nc(Nc2ccccc2Cl)n1,inactive
10,CN(CCO)CCO,inactive
11,CC(C)(N)Cc1ccccc1Cl,inactive
12,O=C(Cl)C(Cl)Cl,inactive
13,C=CCN1CC[C@]23CCCC[C@H]2[C@H]1Cc1ccc(O)cc13,inactive
14,COc1cc(CC(C)N)cc(OC)c1OC (stereo not given),inactive
15,O=c1[nH]c2ccccc2o1,inactive
16,CCC(=O)OC1(c2ccccc2)CCN(C)CC1,inactive
17,Nc1c(Cl)c(F)nc(OCC(=O)O)c1Cl,inactive
18,CCC(CC)(CNC(=O)CCCO)c1cccc(OC)c1,inactive
19,C#CCOC(=O)/C=C(C)/C=C/CC(C)CCCC(C)C (stereo not given),inactive
20,CC(O)CCl (stereo not given),inactive
